Measurements from PubChem BioAssay AID1159580 (chemical genetic matrix, 2015).
Values joined by “and” are separate entries in the source; they are usually repeats but may differ in a detail not shown here. Identical values can stand only once. The whole screen tested about 5,500 compounds, of which about 2,000 (36%) were called active. Another 18% or so got no clear call; they are omitted. Cut-off read from the data, not from the text of the source: active = normalized growth mostly below about 0.91 (no sharp cut-off); inconclusive = no clear call, values can overlap the other calls; inactive = mostly above about 0.92. The list shows a part of the results.

Assay: chemical genetic growth profiling, strain panel (AID 1159580);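 note: tested at 20 µM; growth read once vehicle control cultures reached saturation at 30 °C; 1 = growth at the plate median or of vehicle wells; lower values mean less growth of the strain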
Conditions: S. cerevisiae deletion strains, growth OD

Measured: normalized growth

CC1(C)C(=O)[C@@H]2C[C@@]3(O)C4=CC(=O)O[C@@H](c5ccoc5)[C@]4(C)CCC3[C@@](C)(C2=O)[C@H]1CC(=O)O (stereo partly specified)
inactive: locus YAL021C, strain ccr4, hits give low values 0.988 | locus YAL026C, strain drs2, hits give low values 1.02 | locus YAL030W, strain snc1, hits give low values 0.997 | locus YBL061C, strain skt5, hits give low values 1.01 | locus YBR009C, strain hhf1, hits give low values 1 | locus YBR021W, strain FUR4, hits give low values 1 | locus YBR023C, strain chs3, hits give low values 1.01 | locus YBR171W, strain sec66, hits give low values 1.01 | locus YBR229C, strain ROT2, hits give low values 1.01 | locus YBR231C, strain swc5, hits give low values 1.01 | locus YBR279W, strain paf1, hits give low values 1.01 | locus YCL011C, strain gbp2, hits give low values 1.02 | locus YCL016C, strain dcc1, hits give low values 1.01 | locus YCL029C, strain bik1, hits give low values 0.995 | locus YCL061C, strain MRC1, hits give low values 1 | locus YCL069W, strain vba3, hits give low values 1.01 | locus YCR088W, strain abp1, hits give low values 1 | locus YDL005C, strain med2, hits give low values 0.996 | locus YDL035C, strain GPR1, hits give low values 1.03 | locus YDL040C, strain nat1, hits give low values 0.991 | locus YDL074C, strain BRE1, hits give low values 1.02 | locus YDL101C, strain DUN1, hits give low values 1.01 | locus YDL185W, strain tfp1, hits give low values 0.995 | locus YDL192W, strain arf1, hits give low values 1 | locus YDR001C, strain nth1, hits give low values 1.01 | locus YDR069C, strain doa4, hits give low values 1.02 | locus YDR101C, strain arx1, hits give low values 0.993 | locus YDR137W, strain rgp1, hits give low values 1.04 | locus YDR150W, strain NUM1, hits give low values 1.01 | locus YDR159W, strain sac3, hits give low values 1.01 | locus YDR162C, strain NBP2, hits give low values 1.03 | locus YDR195W, strain ref2 0.972 | locus YDR297W, strain sur2, hits give low values 1.01 | locus YDR318W, strain mcm21, hits give low values 0.996 | locus YDR334W, strain swr1, hits give low values 1.01 | locus YDR335W, strain msn5, hits give low values 1.01 | locus YDR388W, hits give low values 0.967 | locus YDR392W, strain spt3, hits give low values 1.01 | locus YDR502C, strain sam2, hits give low values 0.991 | locus YEL003W, strain gim4, hits give low values 1.03 | locus YEL037C, strain rad23, hits give low values 1.01 | locus YEL061C, strain CIN8 (second series), hits give low values 1.02 | locus YEL061C, strain CIN8, hits give low values 1 | locus YER015W, strain faa2, hits give low values 1 | locus YER016W, strain bim1, hits give low values 1 | locus YER110C, hits give low values 0.984 | locus YER111C, strain swi4, hits give low values 1.01 | locus YER155C, strain BEM2 (second series), hits give low values 1.02 | locus YER155C, strain BEM2, hits give low values 1 | locus YER167W, strain BCK2, hits give low values 1 | locus YFR010W, strain ubp6, hits give low values 1.01 | locus YGL078C, strain dbp3, hits give low values 0.996 | locus YGL086W, strain mad1, hits give low values 1.01 | locus YGL167C, strain pmr1, hits give low values 1 | locus YGL173C, strain kem1, hits give low values 1.01 | locus YGL227W, strain vid30, hits give low values 0.998 | locus YGL240W, strain doc1, hits give low values 1.01 | locus YGL248W, strain PDE1, hits give low values 1 | locus YGL253W, strain hxk2, hits give low values 1.01 | locus YGR135W, strain pre9, hits give low values 0.997 | locus YGR252W, strain gcn5, hits give low values 1 | locus YHR013C, strain ard1, hits give low values 1.02 | locus YHR027C, strain rpn1, hits give low values 0.993 | locus YHR030C, strain SLT2, hits give low values 0.98 | locus YHR079C, strain IRE1 (second series), hits give low values 0.996 | locus YHR079C, strain IRE1, hits give low values 0.956 | locus YHR094C, strain hxt1, hits give low values 0.981 | locus YHR129C, strain ARP1, hits give low values 1 | locus YHR142W, strain chs7, hits give low values 1.02 | locus YHR200W, strain rpn10, hits give low values 0.988 | locus YIL066C, strain RNR3, hits give low values 1 | locus YIL073C, strain SPO22, hits give low values 1.05 | locus YIL125W, strain kgd1, hits give low values 0.994 | locus YIR030C, strain dcg1, hits give low values 0.993 | locus YJL092W, strain hpr5, hits give low values 1.01 | locus YJL095W, strain BCK1 (second series), hits give low values 1 | locus YJL095W, strain BCK1, hits give low values 1.02 and 0.973 | locus YJL115W, strain asf1, hits give low values 1.02 | locus YJL129C, strain trk1, hits give low values 0.998 | locus YJL134W, strain LCB3, hits give low values 1 | locus YJL154C, strain vps35, hits give low values 1 | locus YJL164C, strain tpk1, hits give low values 1.01 | locus YJL166W, strain qcr8, hits give low values 1.02 | locus YJL168C, strain set2, hits give low values 0.994 | locus YJL187C, strain SWE1 (second series), hits give low values 1.01 | locus YJL187C, strain SWE1, hits give low values 1.03
